Results reported in PubChem BioAssay (NCI).
Compounds without any hit were thinned out: in the full panel of roughly 83,000, 20% have a hit.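 Treatment: one concentration, 48 hours, 96-well format. Scoring: percent growth, with anything below 10 considered active.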 Values without a mark were called inactive. Calls of active or inactive are those of the source.

Key:
Assay in all cases: NCI-60 one-dose screen, 48 h (100 = growth as untreated, 0 = no growth, -100 = all killed)
Conditions in all cases: 10 µM unless noted
[1] = system: HCT-15 colon
[2] = system: HT29 colon
[3] = system: SNB-75 CNS
[4] = system: SNB-19 CNS
[5] = system: U251 CNS
[6] = system: PC-3 prostate
[7] = system: SK-MEL-5 melanoma
[8] = system: UACC-62 melanoma
[9] = system: LOX IMVI melanoma
[10] = system: SK-MEL-28 melanoma

| Structure (SMILES) | growth [1] | growth [2] | growth [3] | growth [4] [%] | growth [5] | growth [6] | growth [7] | growth [8] [%] | growth [9] | growth [10] [%] |
| --- | --- | --- | --- | --- | --- | --- | --- | --- | --- | --- |
| C=C(C)[C@@H]1CC[C@]2(C(=O)N3CCOCC3)CC[C@]3(C)[C@H](CC[C@@H]4[C@@]5(C)C/C(=C/c6ccncc6)C(=O)C(C)(C)[C@@H]5CC[C@]43C)[C@@H]12 | 42.6% | 33.8% | 78.5% | 76.9 | 55.7% | 25.2% | 60.6% | 43.1 | 60% | 74 |
| Nc1n[nH]c2cccc(C#Cc3cccc(C(=O)Nc4cc(C(F)(F)F)cc(C(F)(F)F)c4)c3)c12 | 70.4% | 46.4% | 91.5% | 105 | 84% | 33% | 73% | 50 | 41.2% | 62.1 |
| CCCCCCCCCc1ccc(OCCOCCOCCOCCOCCOCCOCCOCCOCCO)cc1 | 10.4% | 15.2% | 36.6% | 28.6 | 16.4% | 9.37% (active) | -77.3% (active) | 11.7 | 7.91% (active) | 34.4 |
| CSc1nc2ccccc2cc1/C=C1/C=C(c2ccccc2)NC1=O | 41.3% | 38.9% | 79.3% | 80.1 | 78.8% | 70.4% | 82.3% | 64 | 74.4% | 92.6 |
| Cc1cccc(CNc2c3ccccc3nc3ccccc23)c1 | 15.9% | 5.15% (active) | 37% | 29.7 | 23.7% | 24.9% | 19.8% | 42.8 | 6.25% (active) | 58.8 |
| NC(=O)c1ccc(-c2c3ccccc3cc3c2ccc2ccccc23)cc1 | 28.3% | -19.4% (active) | 42.5% | 60.9 | 42.5% | 54.4% | 40.8% | 33.4 | 33.3% | 60 |
| CCc1ccccc1-n1c(-c2ccc(OC)cc2)cc(-c2ccc(OC)cc2)c(C#N)c1=O | 106% | 110% | 2.64% (active) | 33.7 | 60.9% | 89.5% | 102% | 81.6 | 95% | 98.7 |
| Clc1ccc2c(c1)C(c1c[nH]c3ccccc13)(c1c[nH]c3ccccc13)CCO2 | 87.1% | -46.2% (active) | 68.4% | 97.4 | 46.8% | 35.3% | 83.8% | 57 | 79.4% | 95.3 |
| COc1ccc2c(c1)N(CCO)C1=C(C(=O)OC1)C2c1cccc(F)c1 (stereo not given) | 7.3% (active) | 3.98% (active) | 35.7% | 27.8 | 16.9% | 25.6% | 12.3% | 40 | 27.5% | 47.9 |
| Nc1n[nH]c2ccc([C@H]3[C@@H]4C5CCC(C5)[C@@H]4c4c(ccc5[nH]ncc45)N3S(=O)(=O)C3CC3)cc12 (stereo not given in full) | 12.3% | 9.97% (active) | -10.3% (active) | 23.2 | 17.7% | 28.3% | -22.4% (active) | 32.5 | 8.72% (active) | 52.7 |
| COc1ccc(/C=N\Nc2nc(SCCC(C)C)nc(-c3ccc(OC)cc3)c2C#N)cc1 | 74.6% | 55% | -19.4% (active) | 69.5 | 7.04% (active) | 72.3% | 94.3% | 79.1 | 66% | 104 |
| Cc1[nH]c(C(=O)Nc2ccc(C(=O)N3CCN(c4cc5c(cc4F)c(=O)c(C(=O)O)cn5C4CC4)CC3)cc2OC(C)C)c(Cl)c1Cl | 18.1% | 37.3% | 67.8% | 89.8 | 36.4% | 59.1% | 75.3% | 81.8 | 21.6% | 86.6 |
| CCOC(=O)c1cc(C)n(-c2ccc(C(=O)O)cc2)c1C | 24.8% | 37.8% | 130% | 94.5 | 96.3% | 83.3% | 92% | 86.7 | 80.2% | 127 |
